About 79,000 compounds went through this panel and 15% of them were active in at least one assay; those are over-represented in the sample as a whole. Unmarked numbers belong to inactive results. The source made the active and inactive calls. No stated cut-off is given here; in the data, active means growth inhibition above about 70%; inactive means the rest.
assay: NCI Yeast Anticancer Drug Screen. Data for the mgt1 strain (AID 153); settings: S. cerevisiae mgt1 mutant growth inhibition; at 3.7 µM; stronger effect = higher value
How it was run: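 Read-out: yeast growth inhibition vs vehicle control. Strain mgt1, drawn from a panel altered in DNA damage repair or cell cycle control.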

SMILES | growth inhibition
O=C1/C(=C/c2ccccc2)CCCC1CN1CCCCC1 (stereo not drawn) | 44%
C#CCN(Cc1ccc2nc(N)[nH]c(=O)c2c1)c1ccc(C(=O)NC(CCC(=O)O)C(=O)O)cc1 (stereo not drawn) | -23%
CCOC1(c2cccc([N+](=O)[O-])c2)c2ccccc2Oc2ccccc21 | -2%
O=C(O)CNC(=S)Nc1ccccc1 | -17%
N/C(=N/N=C/c1cc(Br)cc(Br)c1O)NO | -27%
C[Si](C)(C)/C=C/CCNC(C#N)c1ccccc1 (stereo not drawn) | -25%
CCCCCCCCCCCCCCCCOP(=O)(O)OCC(N)C(=O)O (stereo not drawn) | 5%
CC1=C(C(=O)NCc2ccccc2)C(c2ccccc2)C(C(=O)NCc2ccccc2)=C(C)N1 | -2%
O=[N+]([O-])c1cc(S(=O)(=O)Nc2ccccc2)ccc1Nc1ccccc1 | 11%
COc1cc2ccnc(-c3c4ccccc4c(N)c4c(OC)c(OC)ccc34)c2cc1OC | -1%
CCOC(=O)C(Br)C(Br)c1ccccc1Cl (stereo not drawn) | 14%
CCOC(=O)C1=C(C)NC(C)=C(C(=O)OCCNC(=O)c2ccc(N=[N+]=[N-])cc2)C1c1ccccc1C(F)(F)F (stereo not drawn) | -3%
Cc1cc(C)c(NC(=S)NC(=O)c2ccccc2)cc1C | -54%
CNCCCNc1c2ccccc2nc2cccc([N+](=O)[O-])c12 | 42%
COc1c(O)c(C=O)c(Br)c(C=O)c1O | 0%
Cc1c(C)c(C)c(CSC(=N)N)c(C)c1C | -50%
O=C(CSC(=S)N1CCCCC1)Nc1nc2c(s1)CCCC2 | -7%
CNC(=O)OCc1c(COC(=O)NC)c(-c2ccc(Cl)cc2)n2c1CCC2 | -55%
CC(=O)OC1CC2C(C)(C)C(=O)C=C[C@]2(C)C2CCC3(C)C(=CCC3[C@H](CO)C[C@H](O)C(=O)C(C)(C)O)[C@]12C (stereo partly drawn) | -34%
CCCCCCOC(=O)NCCOC(=O)Nc1ccccc1 | 1%

SMILES | growth inhibition
C[C](C)(C)[Ge]([O][Ge]([c]1ccccc1)[c]1ccccc1)([O][Ge]([c]1ccccc1)[c]1ccccc1)[C](C)(C)C | 3%
CCc1c(Cl)c(C)cc(O)c1Cl | 5%
Cc1nc(Nc2ccccc2[N+](=O)[O-])sc1C(=O)CC(=O)C(=O)Nc1c(C(C)C)cccc1C(C)C | 0%
O=[N+]([O-])c1cccc2nc3ccccc3c(NCCCn3ccnc3[N+](=O)[O-])c12 | 28%
CCCCCCC(O)CNCc1ccnc2ccc(OC)cc12 (stereo not drawn) | 4%
Cc1c2cccc(Sc3ccccc3)c2c2c3c(cccc13)[S+](c1ccccc1)C2 (stereo not drawn) | 4%
C=C1CCC(O)C/C1=C/C=C1\CCCC2(C)C1CCC2C(C)CCCC(C)C (stereo not drawn) | -15%
NC1=NNC2(C(N)=N1)c1ccccc1-c1ccccc12 | 6%
COc1cc2cc3c4cc(OC)c(OC)cc4cc[n+]3c(C)c2cc1OC | -29%
COC(=O)NC1C(C)OC(OC2C/C=C(/C)C3C=CC4C(OC5CC(OC6CC(O)C(OC7CC(O)C(OC)C(C)O7)C(C)O6)C(O)C(C)O5)C(C)CC(C)C4C3(C)/C(O)=C3\C(=O)OC4(CC(C)C(CO)=CC4/C=C\2C)C3=O)CC1(C)[N+](=O)[O-] (stereo not drawn) | 2%
O=C1CSC(c2cccc(Cl)c2)N1c1ccc(-c2ccc(-n3c(-c4ccccc4)nc4ccccc4c3=O)cc2)cc1 (stereo not drawn) | 2%
CCOC(=O)C(C(=O)OCC)=P(c1ccccc1)(c1ccccc1)c1ccccc1 | 3%
COc1ccc(N=CN(C)C)c(C)c1 | -51%
Cc1cc(S(=O)(=O)Nc2nnc3cnc4ccccc4n23)c(S)cc1Cl | -2%
O=C(Oc1ccc2c(c1)CN(Cc1ccccc1)CO2)c1ccccc1 | 0%
CN(C)[C@@H]1C(=O)C(C(N)=O)=C(O)[C@@]2(O)C(=O)C3=C(O)c4c(O)cccc4C[C@H]3C[C@@H]12 | -5%
O=[N+]([O-])c1ccc2c(c1)/C(=N/N=C1c3ccccc3Cc3ccccc31)c1cc([N+](=O)[O-])cc([N+](=O)[O-])c1-2 | 74% (active)
Cc1nc2c(Br)cc(Br)cc2c(=O)n1-c1ccccc1NC1OCC(O)C(O)C1O (stereo not drawn) | 21%
Cc1cc(N(CCOS(C)(=O)=O)CCOS(C)(=O)=O)ccc1C=Nc1ccc(-c2nc(Cc3ccccc3)sc2C)cc1 | 4%

same assay, conditions: S. cerevisiae mgt1 mutant growth inhibition; at 11.0 µM; stronger effect = higher value

SMILES | growth inhibition
O=C1/C(=C/c2ccccc2)CCCC1CN1CCCCC1 (stereo not drawn) | 59%
C#CCN(Cc1ccc2nc(N)[nH]c(=O)c2c1)c1ccc(C(=O)NC(CCC(=O)O)C(=O)O)cc1 (stereo not drawn) | -27%
CCOC1(c2cccc([N+](=O)[O-])c2)c2ccccc2Oc2ccccc21 | 0%
O=C(O)CNC(=S)Nc1ccccc1 | 6%
N/C(=N/N=C/c1cc(Br)cc(Br)c1O)NO | 66%
C[Si](C)(C)/C=C/CCNC(C#N)c1ccccc1 (stereo not drawn) | 38%
CCCCCCCCCCCCCCCCOP(=O)(O)OCC(N)C(=O)O (stereo not drawn) | 52%
CC1=C(C(=O)NCc2ccccc2)C(c2ccccc2)C(C(=O)NCc2ccccc2)=C(C)N1 | -3%
O=[N+]([O-])c1cc(S(=O)(=O)Nc2ccccc2)ccc1Nc1ccccc1 | 89% (active)
COc1cc2ccnc(-c3c4ccccc4c(N)c4c(OC)c(OC)ccc34)c2cc1OC | 0%
CCOC(=O)C(Br)C(Br)c1ccccc1Cl (stereo not drawn) | 61%
CCOC(=O)C1=C(C)NC(C)=C(C(=O)OCCNC(=O)c2ccc(N=[N+]=[N-])cc2)C1c1ccccc1C(F)(F)F (stereo not drawn) | -2%
Cc1cc(C)c(NC(=S)NC(=O)c2ccccc2)cc1C | -25%
CNCCCNc1c2ccccc2nc2cccc([N+](=O)[O-])c12 | 72% (active)
COc1c(O)c(C=O)c(Br)c(C=O)c1O | 8%
Cc1c(C)c(C)c(CSC(=N)N)c(C)c1C | -50%
O=C(CSC(=S)N1CCCCC1)Nc1nc2c(s1)CCCC2 | -16%
CNC(=O)OCc1c(COC(=O)NC)c(-c2ccc(Cl)cc2)n2c1CCC2 | -49%
CC(=O)OC1CC2C(C)(C)C(=O)C=C[C@]2(C)C2CCC3(C)C(=CCC3[C@H](CO)C[C@H](O)C(=O)C(C)(C)O)[C@]12C (stereo partly drawn) | 53%
CCCCCCOC(=O)NCCOC(=O)Nc1ccccc1 | 3%

SMILES | growth inhibition
C[C](C)(C)[Ge]([O][Ge]([c]1ccccc1)[c]1ccccc1)([O][Ge]([c]1ccccc1)[c]1ccccc1)[C](C)(C)C | 44%
CCc1c(Cl)c(C)cc(O)c1Cl | 29%
Cc1nc(Nc2ccccc2[N+](=O)[O-])sc1C(=O)CC(=O)C(=O)Nc1c(C(C)C)cccc1C(C)C | 0%
O=[N+]([O-])c1cccc2nc3ccccc3c(NCCCn3ccnc3[N+](=O)[O-])c12 | 38%
CCCCCCC(O)CNCc1ccnc2ccc(OC)cc12 (stereo not drawn) | 17%
Cc1c2cccc(Sc3ccccc3)c2c2c3c(cccc13)[S+](c1ccccc1)C2 (stereo not drawn) | 97% (active)
C=C1CCC(O)C/C1=C/C=C1\CCCC2(C)C1CCC2C(C)CCCC(C)C (stereo not drawn) | -7%
NC1=NNC2(C(N)=N1)c1ccccc1-c1ccccc12 | 3%
COc1cc2cc3c4cc(OC)c(OC)cc4cc[n+]3c(C)c2cc1OC | -38%
COC(=O)NC1C(C)OC(OC2C/C=C(/C)C3C=CC4C(OC5CC(OC6CC(O)C(OC7CC(O)C(OC)C(C)O7)C(C)O6)C(O)C(C)O5)C(C)CC(C)C4C3(C)/C(O)=C3\C(=O)OC4(CC(C)C(CO)=CC4/C=C\2C)C3=O)CC1(C)[N+](=O)[O-] (stereo not drawn) | -1%
O=C1CSC(c2cccc(Cl)c2)N1c1ccc(-c2ccc(-n3c(-c4ccccc4)nc4ccccc4c3=O)cc2)cc1 (stereo not drawn) | 3%
CCOC(=O)C(C(=O)OCC)=P(c1ccccc1)(c1ccccc1)c1ccccc1 | 1%
COc1ccc(N=CN(C)C)c(C)c1 | -43%
Cc1cc(S(=O)(=O)Nc2nnc3cnc4ccccc4n23)c(S)cc1Cl | -1%
O=C(Oc1ccc2c(c1)CN(Cc1ccccc1)CO2)c1ccccc1 | 2%
CN(C)[C@@H]1C(=O)C(C(N)=O)=C(O)[C@@]2(O)C(=O)C3=C(O)c4c(O)cccc4C[C@H]3C[C@@H]12 | 21%
O=[N+]([O-])c1ccc2c(c1)/C(=N/N=C1c3ccccc3Cc3ccccc31)c1cc([N+](=O)[O-])cc([N+](=O)[O-])c1-2 | 99% (active)
Cc1nc2c(Br)cc(Br)cc2c(=O)n1-c1ccccc1NC1OCC(O)C(O)C1O (stereo not drawn) | 20%
Cc1cc(N(CCOS(C)(=O)=O)CCOS(C)(=O)=O)ccc1C=Nc1ccc(-c2nc(Cc3ccccc3)sc2C)cc1 | 55%
